This is one part of a sample in which hits are shown more often than they occur.
ARNT TACC3 PPI – disrupts binding between human ARNT and TACC3; AlphaScreen His-ARNT PAS-B/GST-TACC3 binding, luminescence; TACC3 fragment carries E629A point mutation; AID 623870; inhibition, % at 9.99 µM; 390,000 compounds, 0.66% hits;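 active = mean inhibition of replicates at least 50% and at least half of replicates each reaching 50%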;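 note: 0% = complete ARNT plus TACC3 wells and 100% = ARNT alone without TACC3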
PDI inh – PDI (human) enzyme inhibition; P07237; 350,000 compounds, 0.052% hits; PDI insulin aggregation turbidity, A650, 90 min; inhibition, % at 10 µM;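 active = mean inhibition across replicates of 30% or more, whatever share of single replicates reach that level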
ERp5 inh – ERp5 (human) disulfide isomerase inhibition. ERp5 insulin aggregation, absorbance 650 nm, 90 min. 350,000 compounds, 0.05% hits. inhibition, % at 9.99 µM. AID 651711;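 active = mean replicate inhibition above about 25%, with every replicate also reaching it, limit read from the data, passing the limit was not always enough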
PglD inh – inhibitors of Campylobacter jejuni PglD acetyltransferase; purified PglD enzyme, DTNB colorimetric CoA detection; inhibition, % at 12.5 µM; 360,000 compounds, 0.098% hits; in the data active = inhibition above about 16%, passing the limit was not always enough
NRP1-CendR mod – NRP-1/CendR interaction modulation | FAM-RPARPAR peptide binding to NRP-1, fluorescence polarization | inhibition, % at 25 µM | O14786 | AID 602438 | 360,000 compounds, 0.85% hits;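 active = inhibition or corrected inhibition above about 18%, plus a signal ratio from 0.5 to 1.5, limit read from the data, passing the limit was not always enough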
Target sequence (O14786 whole entry, looked up): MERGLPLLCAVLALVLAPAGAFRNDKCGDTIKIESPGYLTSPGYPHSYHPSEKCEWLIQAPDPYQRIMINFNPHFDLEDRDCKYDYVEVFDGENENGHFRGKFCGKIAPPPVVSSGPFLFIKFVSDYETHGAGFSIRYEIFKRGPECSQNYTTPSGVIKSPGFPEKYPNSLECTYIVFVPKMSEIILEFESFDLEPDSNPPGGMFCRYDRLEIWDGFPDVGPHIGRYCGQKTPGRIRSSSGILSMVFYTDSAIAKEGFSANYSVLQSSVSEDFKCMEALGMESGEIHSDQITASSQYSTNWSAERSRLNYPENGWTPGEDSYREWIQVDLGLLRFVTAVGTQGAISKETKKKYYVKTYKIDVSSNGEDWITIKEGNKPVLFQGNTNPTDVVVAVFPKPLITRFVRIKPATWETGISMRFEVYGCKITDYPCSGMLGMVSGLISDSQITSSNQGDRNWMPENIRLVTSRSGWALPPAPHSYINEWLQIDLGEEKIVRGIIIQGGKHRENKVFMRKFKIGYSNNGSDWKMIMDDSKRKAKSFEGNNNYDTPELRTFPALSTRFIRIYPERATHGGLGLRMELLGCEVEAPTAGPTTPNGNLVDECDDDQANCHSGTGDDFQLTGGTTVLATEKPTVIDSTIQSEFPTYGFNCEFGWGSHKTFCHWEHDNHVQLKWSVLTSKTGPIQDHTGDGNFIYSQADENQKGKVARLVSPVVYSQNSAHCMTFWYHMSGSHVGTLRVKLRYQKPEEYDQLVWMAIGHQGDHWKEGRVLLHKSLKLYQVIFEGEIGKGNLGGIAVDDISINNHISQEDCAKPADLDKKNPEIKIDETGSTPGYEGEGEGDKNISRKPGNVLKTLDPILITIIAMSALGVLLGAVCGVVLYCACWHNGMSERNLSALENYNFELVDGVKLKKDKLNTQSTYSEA
ALR inh – inhibitors of human sulfhydryl oxidase ALR; AID 485317; purified ALR, DTT oxidation, H2O2 HRP-luminol luminescence; P55789; inhibition, % (concentration not given with the values); 290,000 compounds, 3.8% hits;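 active = mean replicate inhibition above about 79%, with every replicate also reaching it, limit read from the data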
Active calls of the source: *; / = no result given.

SMILES	ARNT TACC3 PPI	PDI inh	ERp5 inh	PglD inh	NRP1-CendR mod	ALR inh
COc1ccc2c3c([nH]c2c1)[C@H](CO)N(C)CC31CCN(C(=O)c2ccccc2F)CC1	/	/	1	/	/	/
CCCN(CCC)C(=S)NC(=O)c1ccc(-c2ccccc2)cc1	31	7	/	-4	-12	99*
COc1cccc(C(=O)Nc2nnc(S(=O)(=O)N(C)Cc3ccc(F)cc3)s2)c1	-2	1	2	0	3	84*
CCCN(C)C[C@@H]1OCc2cnnn2CCCC(=O)N([C@@H](C)CO)C[C@H]1C	-4	/	-1	-4	/	/
COc1ccc(S(=O)(=O)N[C@@H]2C=C[C@H](CC(=O)N3CCN(c4ccccc4)CC3)O[C@H]2CO)cc1	-15	/	-6	-2	/	/
O=C(Cc1ccccn1)N[C@H]1CC[C@H](CCn2cc(-c3ccccc3)nn2)O[C@H]1CO	-9	/	1	3	/	/
O=C(NCC[C@H]1CC[C@@H](NC(=O)c2ccccc2F)[C@H](CO)O1)c1cnccn1	-9	/	-2	2	/	/
Cc1ccccc1S(=O)(=O)N1C[C@H](O)COC[C@H]2O[C@H](CC(=O)NCCc3ccccc3)CC[C@@H]21	11	/	-1	1	/	/
COc1ccc([N+](=O)[O-])cc1NC(=O)c1cccs1	5	4	-6	/	-5	-2
Cc1ccc(NC(NC(=O)c2cccs2)C(Cl)(Cl)Cl)cc1 (stereo unspecified)	9	7	/	/	2	98*
C(=N\n1cnnc1)/c1ccc(N2CCOCC2)cc1	-6	1	/	2	-6	-6
Cc1ccc(S(=O)(=O)Nc2ccc3c(c2)CC(=O)N([C@H](C)CO)C[C@@H](C)[C@@H](CN(C)S(=O)(=O)c2cn(C)cn2)O3)cc1	-2	/	4	-2	/	/
CCN(CCCNc1ncnc2nc[nH]c12)c1cccc(C)c1	7	7	-1	-1	2	99*
COc1ccc(C(=O)NNC(=S)NC(=O)c2ccco2)cc1	25	-1	/	/	0	31
Cc1ccc(Nc2c(-c3ccccc3O)nc3ncccn23)cc1	21	-2	-9	/	25*	98*
CCOc1ccc(NC(=S)N(CCN2CCOCC2)Cc2ccc3c(c2)CCCN3CC)cc1	13	-1	2	2	0	/
O=C1NC(=S)S/C1=C\c1ccc(SCc2ccco2)o1	5	-14	/	-4	-149	99*
COc1ccc(OC)c(C2C(C#N)=C(N)Oc3cc(N)ccc32)c1 (stereo unspecified)	-4	-1	/	-3	-25	99*
Cc1[nH]nc2c1C(c1cn[nH]c1-c1ccc(F)cc1)C(C#N)=C(N)O2 (stereo unspecified)	12	1	/	6	5	92*
COCCn1nnnc1C(c1ccccc1)N1CCN(c2ccccc2)CC1 (stereo unspecified)	-4	6	/	3	2	97*
COc1cccc(-n2nnnc2SCC(=O)Nc2ccccc2OC)c1	-8	23	1	-3	1	-1
Cc1ccc(S(=O)(=O)Oc2ccc(N3C(=O)C4C5CCC(C5)C4C3=O)cc2)cc1 (stereo unspecified)	30	-1	-3	/	24*	0
O=C(C[C@@H]1C[C@@H]2c3cc(NC(=O)C4CCC4)ccc3O[C@@H]2[C@H](CO)O1)NCc1cccc(F)c1	-1	/	1	7	/	/
Cc1cnc(NC(=O)CSCc2c(C)noc2C)s1	-5	-54	19	1	13	-13
O=C1NC(=S)S/C1=C\c1ccc(SCc2ccccc2)o1	-2	-4	/	-1	-155	-1
SMILES	ARNT TACC3 PPI	PDI inh	ERp5 inh	PglD inh	NRP1-CendR mod	ALR inh
Nc1csnc1C(=O)O	46*	11	/	-5	-1	1
CCCCN(CCCNC(=O)CN1C(=O)COc2ccccc21)c1ccccc1	-1	-1	/	-3	-9	65
Cn1c(SCc2ccc(Br)cc2)nc2c(c1=O)SCC2	5	-6	-3	-12	-18	98*
CCCC(=O)N1CCC2(CC1)CN(C(=O)c1ccc(F)cc1)[C@@H](CO)c1[nH]c3cc(OC)ccc3c12	/	/	-2	/	/	/
c1ccc(NCCc2ccccn2)cc1	6	3	2	1	2	/
CCCCOc1ccc(C(=O)CCN2CCOCC2)cc1	-4	0	14	/	11	98*
CC(C)C(=O)n1nc(-c2cccnc2)nc1NCc1ccc(F)cc1	-6	11	1	0	-3	97*
COCC(=O)N(C)C[C@@H]1Oc2cc(-c3ccc(C#N)cc3)ccc2S(=O)(=O)N([C@H](C)CO)C[C@H]1C	2	/	-1	-2	/	/
Cc1ccc(S(=O)(=O)Nc2ccc3c(c2)C(=O)N([C@H](C)CO)C[C@H](C)[C@@H](CN(C)C(=O)Nc2c(C)noc2C)O3)cc1	-2	/	4	1	/	/
Cc1ccc(-c2nc3cnccn3c2Nc2ccc3c(c2)OCO3)cc1	4	/	3	-1	-3	/
CC=Cc1ccc2n(c1=O)C[C@@H]1[C@@H](CO)[C@H](C(=O)N(C)C)N(CC3CCCCC3)[C@H]21 (mixture of isomers)	-4	/	8	2	/	/
COc1ccccc1N1CCN(C(=O)CCNS(=O)(=O)c2cc(Br)cnc2N)CC1	17	1	6	-1	3	99*
CCc1nc(SCC(=O)N2CCCC2)c2ccccc2n1	2	6	0	4	-6	92*
COc1ccc(S(=O)(=O)N2CCCCN3[C@H](CO)[C@@H](c4ccc(C#CC5CC5)cc4)[C@H]3C2)cc1	20	/	-4	1	/	/
CCn1cc(SCC(=O)N2CCc3ccccc32)c2ccccc21	-7	/	-3	7	-13	98*
CNC(=O)C[C@@H]1CC[C@H]2[C@@H](COc3ccc(NC(=O)Cc4cccs4)cc3C(=O)N2C)O1	-31	/	/	0	/	/
O=C(NCCSCc1ccco1)Nc1cc(Cl)cc(Cl)c1	-3	1	-1	-3	18	89*
CCOc1ccccc1NC(=O)c1nc(S(=O)(=O)Cc2ccccc2)ncc1Cl	1	-5	-4	-1	17	96*
CO[C@@H]1CN(C)C(=O)c2cc(NC(=O)Nc3c(C)noc3C)ccc2OC[C@@H](C)N(CC2CC2)C[C@H]1C	-3	/	0	-1	/	/
COc1ccccc1N1CCN(CCCn2c(=S)[nH]c3ccccc3c2=O)CC1	16	-40	-1	0	1	97*

Assay outcomes as filed in PubChem.
